The structures appear in SMILES notation. This is part of a sample that, as a whole, favours compounds with a hit. Of some 83,000 tested, about 20% had one in any assay.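 Assay: single dose, 48 h. Readout: percent growth (0 = no net growth; negative = cell death). Active: <10.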 A number with no mark means an inactive call. Active and inactive are the calls of the source.

The test system of this experiment is HL-60(TB) leukemia. Put plainly: NCI-60 one-dose screen, 48 h (100 = growth as untreated, 0 = no growth, -100 = all killed). The following applies: 10 µM unless noted.
Take `CCn1c(SCc2ccc(C)cc2)nnc1-c1nn(-c2ccc(Cl)cc2Cl)c(-c2ccc(Cl)cc2)c1C`: the growth was -13.1% (active). In the case of `Nc1cc(Br)cc2c1[nH]c(=O)c1ccccc12`, the growth is 91.6%. The figure for `Cc1ccc2c(c1)C(=O)/C(=C/c1cccc(OCC(=O)c3ccc(Cl)cc3)c1)CS2` is 43.1%. With `C#CCN1C(=O)/C(=c2\sc3n(c2=O)NC2C(N=3)N(CC)C(=O)N2CC)c2ccccc21` (stereo not given), the growth is -34.3% (active). Consider `CCOC(=O)Cn1c(-c2nonc2NC(=O)c2ccccc2F)nc2ccccc21`, for which the growth is 35.1%. The figure for `Nc1c(C(=O)Nc2ccccc2Cl)sc2nc3c(cc12)C(=O)CCC3` is 67.1%; for `Cc1ccc(Nc2nc(-c3cc(O)c(C)c(C)c3O)cs2)cc1` it is 9.51% (active). For the molecule `CCCNC(=O)c1cn2ncnc(Nc3cc(C(=O)NC4CC4)ccc3C)c2c1C`, the growth is 129%.

As to `Nc1ccc(/C=N/Nc2ccnc3c(N)cccc23)c2cccnc12`, the growth is -60.4% (active). The result for `Nc1cc(N)c(N)cc1N` reads 29.1%; that for `Clc1ccc(C2=NN(c3ccc(Cl)cc3)C(c3cccc(Nc4ccnc5cc(Cl)ccc45)c3)C2)cc1` (stereo not given), 102%; that for `CCOC(=O)Oc1c(OC)cc(C(=O)c2ccc(OC)c(O)c2OC)cc1OC`, -32.6% (active). The result for `C[C@@H](Oc1cc(-c2cnn(C3CCNCC3)c2)cnc1N)c1c(Cl)ccc(F)c1Cl` reads -59.4% (active). With `O=C1/C(=C/c2ccc(Br)cc2)COc2ccc(O)c(O)c21`, the growth was -23.2% (active). As to `Cc1ccnc2c(NC(C)CCCN)cc(O)c(O)c12` (stereo not given), the growth is 7.56% (active). The result for `COc1cc2ncn3c(=O)c4c5c(sc4nc3c2cc1OC)CCCC5` reads 106%; that for `CCN1C(=O)C2(Nc3ccccc3S2)c2cc(C)ccc21` (stereo not given), 118%. The result for `CCCCNC(=O)Oc1ccc(/C(=C(\C)c2ccccc2)c2ccc(OCCN3CCCCC3)cc2)cc1` reads 49.4%. The figure for `Nc1ccc(C(OC(=O)c2cc3ccccc3c(Cc3c(O)c(C(=O)OC(c4ccc(N)cc4)(c4ccc(N)cc4)c4ccc(N)cc4)cc4ccccc34)c2O)(c2ccc(N)cc2)c2ccc(N)cc2)cc1` is 4.23% (active); for `COc1cccc(/C=C2\COc3ccc(O)c(O)c3C2=O)c1` it is -20% (active). Consider `OCC1OC(O)C(O)C(O)C1O` (stereo not given), for which the growth was 120%. For the molecule `CCCS(=O)(=O)c1nc(NC2CC2)cc(-c2ccc3c(ccn3C3CC(C)(C)NC(C)(C)C3)c2)n1`, the growth was -61.7% (active). In the case of `C=C1C(=O)O[C@H]2[C@H]1CC/C(COC(=O)NCc1cccc(OC)c1)=C\CC[C@@]1(C)O[C@@H]21`, the growth is -38.6% (active). The figure for `C#CCOc1cc(/C=N/Nc2nc(-c3ccc(OC)cc3)cs2)ccc1O` is 97.6%. The result for `COc1cccc(C2C(C#N)=C(N)Oc3cc(OCCCCCC[P+](c4ccccc4)(c4ccccc4)c4ccccc4)ccc32)c1` (stereo not given) reads -39.6% (active); that for `COc1ccc(NC(=O)c2sc3nc(C)c(C(O)c4ccccc4)cc3c2N)cc1` (stereo not given), -51.9% (active); that for `CCN(C(=O)N1CCN(c2cc3c(cc2F)c(=O)c(C(=O)O)cn3C2CC2)CC1)c1nc(-c2ccccc2)cs1`, -34% (active). On to `Cc1c2cnccc2c(C)c2c1c1cc(C3OCCCO3)ccc1n2C`, for which the growth is -4.04% (active). For `COc1ccc(Nc2ncc(Br)c(NCCCNC(=O)C3CCC3)n2)cc1`, the growth was -12.8% (active). The figure for `CO[C@@]12C=C[C@@]34CCC(=O)N3c3ccccc3[C@@H](O1)C4C2` is 96.9%; for `O=C(CSC(=S)N1CCCCC1)Nc1ccccc1` it is 100%. Turning to `O=C1NC(=O)C(=Cc2cn(Cc3ccccn3)c3ccccc23)C(=O)N1`, the growth was 101%. The figure for `Cc1ccc2c(-c3cc(-c4ccccc4)nc(N)c3C#N)cc(=O)oc2c1` is 117%; for `CC1(C)N=C(N)N=C(N)N1c1ccc(Cl)c(Cl)c1` it is 35.7%. As to `O=C(Cn1nc(-c2cccc3ccccc23)ccc1=O)NCc1cccc(Cl)c1`, the growth was 22.3% [50 µM].

As to `CC[N+](CC)=c1sc2c(s1)C(c1ccc(Cl)cc1)Oc1ccc(Cl)cc1-2` (stereo not given), the growth was -34.3% (active). The figure for `O=C1NC(=O)/C(=C\c2ccncc2)N1` is 119%; for `CN(Cc1cnc2nc(N)nc(N)c2n1)c1ccc(C(=O)N[C@@H](CCc2nn[nH]n2)c2nn[nH]n2)cc1` it is 31.9%. Regarding `Cc1ccc(S(=O)(=O)c2ccc3[nH]c(=O)[nH]c(=O)c3c2)cc1`, the growth was 89.3%. Turning to `Clc1ccc(-c2nc(-c3ccco3)cn3ccnc23)cc1`, the growth is 102%.

The values are drawn from PubChem BioAssay (NCI).
